Test systems include RPMI-8226 leukemia; OVCAR-8 ovarian; OVCAR-5 ovarian; OVCAR-4 ovarian; SK-OV-3 ovarian; IGROV1 ovarian; OVCAR-3 ovarian; HS 578T breast; NCI/ADR-RES ovarian; T-47D breast.
What all share (assay): NCI-60 one-dose screen, 48 h (100 = growth as untreated, 0 = no growth, -100 = all killed)
Conditions in all cases: 10 µM unless noted

The panel holds about 83,000 compounds, 20% with a hit somewhere; the sample as a whole holds those more often.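 A percent growth of 40 corresponds to 60% growth inhibition; 0 means no net growth; -100 means all cells died. Active threshold: below 10.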 Values without a mark were called inactive. Calls of active or inactive are those of the source.

For `O=C(Nc1ccc(S(=O)(=O)NC2CCCCCC2)cc1)C(c1ccccc1)S(=O)(=O)c1ccc(F)cc1` (stereo not given), the growth in the assay with RPMI-8226 leukemia was -23.1% (active); in the assay on OVCAR-8 ovarian it was 8.45% (active); in the assay with OVCAR-5 ovarian, 5.42% (active); in the assay with OVCAR-4 ovarian, 4.28% (active); in the assay with SK-OV-3 ovarian it was 3.67% (active); in the assay on IGROV1 ovarian, 9.4% (active). Besides, the growth in the assay with OVCAR-3 ovarian was 3.59% (active); in the assay on HS 578T breast, -2.41% (active); with NCI/ADR-RES ovarian, 15.1%; in the assay with T-47D breast it was 8.11% (active).

On to `COc1ccc(Cl)c([N+](=O)[O-])c1`, for which the growth was 106% with RPMI-8226 leukemia; 106% with OVCAR-8 ovarian; 102% with OVCAR-5 ovarian; 101% in the assay on OVCAR-4 ovarian; 98% in the assay with SK-OV-3 ovarian; 108% with IGROV1 ovarian. The growth is 112% with OVCAR-3 ovarian, 105% with HS 578T breast, 102% in the assay with NCI/ADR-RES ovarian and 84% in the assay with T-47D breast.

Consider `Nc1c(C(=O)Nc2ccccn2)sc2nc3c(cc12)CCCCCC3`, for which the growth in the assay on RPMI-8226 leukemia was 5.43% (active); in the assay with OVCAR-8 ovarian, 19.3%; with OVCAR-5 ovarian, 46.6%; in the assay with OVCAR-4 ovarian, 23.6%; in the assay with SK-OV-3 ovarian it was 19%; with IGROV1 ovarian, 28.9%. Also, the growth in the assay with OVCAR-3 ovarian was -44.5% (active); with HS 578T breast it was 18.9%; with NCI/ADR-RES ovarian, 18.8%; in the assay with T-47D breast it was 23.4%.

Turning to `COC1=CC=CC2(OC)C3(O)CCCc4cccc(c43)N3C(=O)COC132` (stereo not given), the growth is 92.4% in the assay with RPMI-8226 leukemia; 99.2% in the assay on OVCAR-8 ovarian; 104% in the assay on OVCAR-5 ovarian; 96.6% in the assay with OVCAR-4 ovarian; 107% in the assay with SK-OV-3 ovarian; 94.7% in the assay with IGROV1 ovarian. In addition, the growth in the assay on OVCAR-3 ovarian is 109%; in the assay with HS 578T breast, 93.7%; in the assay on NCI/ADR-RES ovarian, 101%; in the assay on T-47D breast, 97.7%.

Turning to `CC(/C=C/c1ccccc1)=N/NC(=O)c1ccncc1`, the growth in the assay on RPMI-8226 leukemia was 99.9%; with OVCAR-8 ovarian it was 101%; in the assay on OVCAR-5 ovarian it was 114%; with OVCAR-4 ovarian, 105%; with SK-OV-3 ovarian, 105%; with IGROV1 ovarian, 103%. Further, the growth in the assay on OVCAR-3 ovarian was 109%; in the assay on HS 578T breast it was 99.6%; in the assay on NCI/ADR-RES ovarian it was 107%; in the assay with T-47D breast, 99%.

As to `O=C1CS/C(=N/c2nnc(-c3ccc(O)cc3)s2)N1`, the growth with RPMI-8226 leukemia is 101%; with OVCAR-8 ovarian, 109%; in the assay on OVCAR-5 ovarian it was 103%; in the assay on OVCAR-4 ovarian it was 110%; in the assay on SK-OV-3 ovarian, 82%; in the assay with IGROV1 ovarian it was 107%. Moreover, the growth is 107% with OVCAR-3 ovarian, 95.4% in the assay with HS 578T breast, 99.3% in the assay on NCI/ADR-RES ovarian and 75.3% in the assay with T-47D breast.

With `O=C1[C@@H](OS(=O)(=O)CC(F)(F)F)[C@H](c2ccc(F)cn2)N1c1cc2c3ccccc3ccc2c2ccccc12`, the growth was 25.1% in the assay on RPMI-8226 leukemia; 78.6% with OVCAR-8 ovarian; 104% with OVCAR-5 ovarian; 86.3% with OVCAR-4 ovarian; 95.8% with SK-OV-3 ovarian; 70% in the assay on IGROV1 ovarian. Also, the growth with OVCAR-3 ovarian is 49.3%; in the assay on HS 578T breast it was 68.3%; in the assay with NCI/ADR-RES ovarian, 72.2%; in the assay on T-47D breast, 84.9%.

Regarding `N#Cc1c(-c2ccc(F)cc2)nc(N/N=C/c2c[nH]c3ccccc23)nc1N1CCOCC1`, the growth in the assay with RPMI-8226 leukemia is 33.5%; with OVCAR-8 ovarian it was 58%; with OVCAR-5 ovarian, 94.8%; in the assay with OVCAR-4 ovarian, 80.4%; with SK-OV-3 ovarian, 92.6%; with IGROV1 ovarian, 65.1%. In addition, the growth was 65.9% in the assay with OVCAR-3 ovarian, 34.4% in the assay on HS 578T breast, 61% in the assay with NCI/ADR-RES ovarian and 76.4% in the assay with T-47D breast.

Turning to `NC(=O)c1ccc(C2C3=C(CCCC3=O)OC3=C2C(=O)c2ccccc2C3=O)cc1` (stereo not given), the growth in the assay with RPMI-8226 leukemia is 18.6%; with OVCAR-8 ovarian it was -1.42% (active); in the assay on OVCAR-5 ovarian, 96.4%; with OVCAR-4 ovarian, -12.8% (active); in the assay on SK-OV-3 ovarian, 104%; in the assay with IGROV1 ovarian it was 8.86% (active). The growth was -20.4% (active) with OVCAR-3 ovarian, 67.1% with HS 578T breast, 79.8% with NCI/ADR-RES ovarian and -1.02% (active) in the assay on T-47D breast.

For the molecule `C#Cc1cccc(Nc2ncnc3ccc(NC(=O)c4ccccc4)cc23)c1`, the growth with RPMI-8226 leukemia is 64.6%; in the assay with OVCAR-8 ovarian, 81.1%; in the assay with OVCAR-5 ovarian it was 83.4%; in the assay on OVCAR-4 ovarian, 80.4%; in the assay on SK-OV-3 ovarian, 75.3%; with IGROV1 ovarian, 33.7%. In addition, the growth in the assay on OVCAR-3 ovarian was 66.2%; in the assay on HS 578T breast, 102%; in the assay with NCI/ADR-RES ovarian, 69.8%; in the assay on T-47D breast it was 61.4%.

Turning to `O=C1c2ccccc2C(=O)c2c1oc1c2c(=O)[nH]c2ccc(Cl)cc21`, the growth in the assay with RPMI-8226 leukemia is 4.83% (active); in the assay with OVCAR-8 ovarian, -27.5% (active); in the assay with OVCAR-5 ovarian it was 52.7%; in the assay on OVCAR-4 ovarian it was -42% (active); in the assay on SK-OV-3 ovarian, 1.64% (active); in the assay with IGROV1 ovarian it was -3.63% (active). In addition, the growth is -68.4% (active) in the assay with OVCAR-3 ovarian, -7.55% (active) in the assay with HS 578T breast, 22.3% in the assay on NCI/ADR-RES ovarian and -58.1% (active) in the assay with T-47D breast.

Take `C[C@H]1[C@H](C)CC[C@]2(C(=O)OCCCC[P+](c3ccccc3)(c3ccccc3)c3ccccc3)CC[C@]3(C)C(=CC[C@@H]4[C@@]5(C)CC[C@H](OC(=O)C(Cl)Cl)C(C)(C)[C@@H]5CC[C@]43C)[C@H]12`: the growth is -53.3% (active) with RPMI-8226 leukemia; -36.8% (active) in the assay with OVCAR-8 ovarian; -52.2% (active) in the assay on OVCAR-5 ovarian; -12.1% (active) in the assay with OVCAR-4 ovarian; -15.5% (active) with SK-OV-3 ovarian; -51.8% (active) in the assay on IGROV1 ovarian. Moreover, the growth with OVCAR-3 ovarian is -88.8% (active); in the assay with HS 578T breast, -20.1% (active); with NCI/ADR-RES ovarian, 36.8%; with T-47D breast, -23.8% (active).

`COc1ccccc1Nc1nnc(-c2ccc(Cl)cc2)o1`: the growth with RPMI-8226 leukemia is 29.2%; with OVCAR-8 ovarian, 60.1%; with OVCAR-5 ovarian, 86.5%; in the assay with OVCAR-4 ovarian it was 68.3%; in the assay with SK-OV-3 ovarian, 47.7%; with IGROV1 ovarian it was 52.8%. Also, the growth was 8.06% (active) with OVCAR-3 ovarian, 64.5% in the assay with HS 578T breast, 20.8% in the assay on NCI/ADR-RES ovarian and 32.4% in the assay with T-47D breast.

Take `COc1ccc(-c2cc(-c3nnc(SCC(=O)Nc4ccc(/C(C)=N\O)cc4)n3-c3ccccc3)c3cc(OC)ccc3n2)cc1`: the growth in the assay on RPMI-8226 leukemia is 66.7%; in the assay on OVCAR-8 ovarian it was 75.8%; in the assay on OVCAR-5 ovarian it was 102%; in the assay on OVCAR-4 ovarian it was 92.1%; with SK-OV-3 ovarian, 79.9%; in the assay with IGROV1 ovarian, 39.6%. Also, the growth was 77.4% in the assay with OVCAR-3 ovarian, 82.7% in the assay with HS 578T breast, 71.3% in the assay with NCI/ADR-RES ovarian and 45.4% in the assay on T-47D breast.

As to `COc1cc(NCC(=O)Nc2cc(Nc3ccc(C)cc3)ncn2)c(Cl)c(OC)c1Cl`, the growth in the assay with RPMI-8226 leukemia was 82.9%; in the assay with OVCAR-8 ovarian it was 88.4%; with OVCAR-5 ovarian, 92.3%; in the assay on OVCAR-4 ovarian it was 78.5%; with SK-OV-3 ovarian, 81.9%; with IGROV1 ovarian, 82.5%. For the same molecule, the growth in the assay on OVCAR-3 ovarian was 84.3%; with HS 578T breast, 83.5%; in the assay on NCI/ADR-RES ovarian it was 91.3%; in the assay on T-47D breast, 70.6%.

For the origin of these results see PubChem BioAssay (NCI).
